From PubChem BioAssay AID1076 (NMMLSC, 2008) come the findings set out here.

The nature of this experiment: cytotoxicity in LNCaP prostate cells – cell-based, cell event count, single point, cytotoxicity control for prostate differentiation activator project, confirmation (AID 1076).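 Note: counts scatter-gated live cells after medium removal discards detached dead cells.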 The conditions noted are these: LNCaP cell loss, flow cytometry event count, 4 d, stronger effect = lower value.

Activity calls are given as the source filed them.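 Rule for the calls: active = cell event count below 40, meaning activity score above 60 where score is 100 minus count; inactive = the rest.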

In the case of `Cc1cc(NC(=O)CSc2nnc(C3CC3)n2C)no1`, the cell event count was 198 (inactive) (at 100 µM) and 100 (event count, at 10 µM).

Take `Cc1cccc(OCCn2c(=O)n(C)c3ccccc32)c1`: the cell event count is, setting by setting: (at 100 µM) 15 (inactive); (event count, at 10 µM) 136.

On to `Cc1cc(N2CCC(N(C)C3CCCC3)CC2)nc2cc(O)ccc12`, for which the cell event count was 26 (inactive) (at 100 µM) and 196 (event count, at 10 µM).

`CCN(CCNC(=O)C1CCN(Cc2nc(-c3cccc(Cl)c3)oc2C)CC1)c1ccccc1`: the cell event count (at 100 µM) was 3 (active) and the cell event count (event count, at 10 µM) came to 83.

As to `COc1cc(C2C3=C(Nc4ncnn42)c2ccccc2CC3)cc(OC)c1OC` (configuration not stated), the cell event count is 295 (inactive) (at 100 µM) and 428 (event count, at 10 µM).

As to `COc1ccc(/C=N/c2nc3ccccc3n2C)cc1OC`, the cell event count (at 100 µM) is 90 (inactive) and the cell event count (event count, at 10 µM) turned out to be 35.5.

For the molecule `COc1ccc(-c2ccc(-c3noc(-c4ccccc4)n3)c(OC)n2)cc1`, the cell event count (at 100 µM) was 30 (active) and the cell event count (event count, at 10 µM) was 32.

On to `O=C(NCCCN1CCN(c2cccc(Cl)c2)CC1)c1ccc(N2CCCC2=O)cc1`, for which the cell event count by setting is: (at 100 µM) 52 (inactive); (event count, at 10 µM) 171.

With `CCCN(CCC)CCNC(=O)C1CCN(Cc2nc(-c3ccc(Cl)cc3)oc2C)CC1`, the cell event count was 55 (inactive) (at 100 µM) and 120 (event count, at 10 µM).

In the case of `Cc1oc(-c2ccc(Cl)cc2)nc1CN1CCC(C(=O)N2CCc3ccccc3C2)CC1`, the cell event count (at 100 µM) is 18 (inactive) and the cell event count (event count, at 10 µM) stood at 320.

Take `CN1CCN(c2cc3c(c4c2[nH]c2ccccc24)C(=O)CC(C)(C)C3)CC1`: the cell event count was 31 (inactive) (at 100 µM) and 231 (event count, at 10 µM).

Take `c1cncc(-c2nc3ccccc3o2)c1`: the cell event count is 49 (inactive) (at 100 µM) and 89.5 (event count, at 10 µM).

Take `CCOC(=O)C1=C(O)CCn2c1nc1ccccc12`: the cell event count is 206 (inactive) (at 100 µM) and 257 (event count, at 10 µM).

Regarding `COc1ccc2nc3oc(C(=O)NCc4cccs4)cc3cc2c1`, the cell event count is 307 (inactive) (at 100 µM) and 304 (event count, at 10 µM).

Take `COc1ccc(C(CC(=O)O)NC(=O)Cc2ccccc2)cc1` (configuration not stated): the cell event count was 186 (inactive) (at 100 µM) and 66.5 (event count, at 10 µM).

Regarding `Cc1cc(NC(=O)CSc2nnc(Cn3c(=O)sc4ccccc43)n2-c2ccccc2C)no1`, the cell event count runs as follows: (at 100 µM) 200 (inactive); (event count, at 10 µM) 121.

On to `CN(CC(=O)Nc1ccc2c(c1)OCCO2)S(=O)(=O)c1cccc2cccnc12`, for which the cell event count runs as follows: (at 100 µM) 95 (inactive); (event count, at 10 µM) 156.

As for `Cc1ccccc1-c1nc(CN2CCC(C(=O)N3CCC(C(N)=O)CC3)CC2)c(C)o1`, the cell event count (at 100 µM) is 150 (inactive) and the cell event count (event count, at 10 µM) amounted to 83.5.

In the case of `COc1ccc(CCNC(=O)C2CCCN(Cc3nc(-c4cccc(Cl)c4)oc3C)C2)cc1OC` (configuration not stated), the cell event count (at 100 µM) is 21 (inactive) and the cell event count (event count, at 10 µM) worked out at 247.

In the case of `CCCc1ccc(Oc2cn[nH]c2-c2ccc(O)c(C)c2O)cc1`, the cell event count by setting is: (at 100 µM) 5 (inactive); (event count, at 10 µM) 106.

On to `Cc1oc(-c2ccc(Cl)cc2)nc1CN1CCC(C(=O)NCc2ccco2)CC1`, for which the cell event count is, setting by setting: (at 100 µM) 178 (inactive); (event count, at 10 µM) 174.

Regarding `CCCCOc1ccccc1NC(=O)Cn1c(-c2nonc2N)nc2ccccc21`, the cell event count is, setting by setting: (at 100 µM) 99 (inactive); (event count, at 10 µM) 86.5.

`Cc1ccc(-n2nc3cc(Cl)c(NC(=O)c4ccco4)cc3n2)cc1`: the cell event count runs as follows: (at 100 µM) 333 (inactive); (event count, at 10 µM) 236.

`CN1C(=O)c2ccc(S(=O)(=O)c3ccc(C(=O)O)cc3)cc2C1=O`: the cell event count runs as follows: (at 100 µM) 195 (inactive); (event count, at 10 µM) 166.

On to `Cc1nc2nc(C)c(CCC(=O)NCCCN3CCN(c4cccc(Cl)c4)CC3)c(C)n2n1`, for which the cell event count reads like this: (at 100 µM) 43 (inactive); (event count, at 10 µM) 61.

With `Cc1ccccc1-c1nc(CN2CCC(C(=O)N3CCN(c4ccccn4)CC3)CC2)c(C)o1`, the cell event count runs as follows: (at 100 µM) 73 (inactive); (event count, at 10 µM) 190.

Turning to `N#C/C(=C\c1ccc(O)c(O)c1)C(=O)NCCCc1ccccc1`, the cell event count is, setting by setting: (at 100 µM) 38 (inactive); (event count, at 10 µM) 99.

Take `O=C(Cn1cc2c(n1)CCCC2)NCCCN1CCN(c2ccccc2F)CC1`: the cell event count is, setting by setting: (at 100 µM) 94 (inactive); (event count, at 10 µM) 102.

With `CC(C)CCNC(=O)C1CCN(c2nc3ccccc3o2)CC1`, the cell event count was 73 (inactive) (at 100 µM) and 110 (event count, at 10 µM).

In the case of `CC1(C)CC(=O)c2cc(OCC(=O)NCCCN3CCN(c4ccc(F)cc4)CC3)ccc2O1`, the cell event count runs as follows: (at 100 µM) 17 (inactive); (event count, at 10 µM) 112.

`Cc1nnc(NCc2n[nH]c(=O)c3ccccc23)c2ccccc12`: the cell event count was 47 (inactive) (at 100 µM) and 219 (event count, at 10 µM).

For the molecule `CCc1ccc(NC(=O)NCCN2CCc3ccccc3C2)cc1`, the cell event count reads like this: (at 100 µM) 6 (inactive); (event count, at 10 µM) 112.

With `Cc1cc(C)n2nnnc2c1C#N`, the cell event count is 257 (inactive) (at 100 µM) and 172 (event count, at 10 µM).

For `CCOc1cccc2cc(-c3cn4cc(C)ccc4n3)c(=O)oc12`, the cell event count is 267 (inactive) (at 100 µM) and 300 (event count, at 10 µM).

Consider `Cc1oc(-c2ccccc2F)nc1CN1CCC(C(=O)NC2CCCCCCC2)CC1`, for which the cell event count reads like this: (at 100 µM) 6 (inactive); (event count, at 10 µM) 90.

As for `CCC(=O)N(Cc1ccco1)c1nc(-c2cc(OC)ccc2OC)cs1`, the cell event count is, setting by setting: (at 100 µM) 227 (inactive); (event count, at 10 µM) 158.

With `Cc1ccccc1-c1nc(CN2CCCC(C(=O)NCc3cccnc3)C2)c(C)o1` (configuration not stated), the cell event count (at 100 µM) is 124 (inactive) and the cell event count (event count, at 10 µM) was determined as 135.

For the molecule `CC(C)Cc1nc2oc3c(N4CCN(CCO)CC4)ncnc3c2c2c1CCCC2`, the cell event count was 3 (inactive) (at 100 µM) and 120 (event count, at 10 µM).

On to `Cc1oc(-c2cccc(Cl)c2)nc1CN1CCCC(C(=O)NCCCN2CCOCC2)C1` (configuration not stated), for which the cell event count (at 100 µM) is 22 (inactive) and the cell event count (event count, at 10 µM) was 220.

In the case of `CCCOc1ccccc1C1CC(=O)Nc2cc3c(cc21)OCO3` (configuration not stated), the cell event count is, setting by setting: (at 100 µM) 6 (active); (event count, at 10 µM) 56.

For `CCCOc1ccc2nc(NC(=O)OC)[nH]c2c1`, the cell event count was 12 (inactive) (at 100 µM) and 102 (event count, at 10 µM).
